# Source: PubChem BioAssay (EPA / NIEHS)
# A structure can be active in one record and inactive in another. The source made the active and inactive calls. How the source made its calls: active means hit-call score of the fitted dose curve at least 0.9, where 1 is the maximum; inactive means score below 0.9.
# Target: Hepatocyte nuclear factor 6 (Homo sapiens) (UniProt Q9UBC0)
# Test: ATG_HNF6_CIS: Attagene CIS-FACTORIAL HepG2 Assay for human Hepatocyte Nuclear Factor 6 (HNF6) (AID 2282952)
# Conditions: HepG2 Attagene cis-factorial HNF6 reporter transcription; actives raise or lower the signal
# Method: ATG_CIS is a cell-based, multiplexed-readout assay that uses HepG2, a human liver cell line, with measurements taken at 24 hours after chemical dosing in a 24-well plate.ATG_HNF6_CIS is one of 52 assay component(s) measured or calculated from the ATG_CIS assay. It is designed to make measurements of mRNA induction, a form of inducible reporter, as detected with fluorescence intensity signals by Reverse transcription polymerase chain reaction (RT-PCR) and Capillary electrophoresis technology.Data from the assay component ATG_HNF6_CIS was analyzed into 1 assay endpoint. This assay endpoint, ATG_HNF6_CIS, was analyzed with bidirectional fitting relative to DMSO as the negative control and baseline of activity. Using a type of inducible reporter, measures of mRNA for gain or loss-of-signal activity can be used to understand the reporter gene at the transcription factor-level as they relate to the gene ONECUT1. Furthermore, this assay endpoint can be referred to as a primary readout, because this assay has produced multiple assay endpoints where this one serves a reporter gene function. To generalize the intended target to other relatable targets, this assay endpoint is annotated to the dna binding intended target family, where the subfamily is homeobox protein.
# Human liver HepG2 cells are transiently transfected with multiple reporter transcription units (MRTUs) in 6-well plates using FuGene 6 reagent (Roche; 3 ml FuGene/1 mg DNA). The MRTU constructs are regulated by a cis-regulating element (promoter). […] A major difference between the CIS and TRANS system is that in CIS activities of endogenous TFs are measured, whereas the TRANS assay evaluates changes in activities of exogenous, chimeric NR-Gal4 proteins. […] At the end of 24 hour incubation, total RNA was isolated using TriZol reagent (Invitrogen). The isolated RNA is then reverse-transcribed using oligo(dT) primer and Mo-MLV reverse transcriptase (Invitrogen) with DNAse I (Ambion) treatment for 30 min. The one-tenth of the produced cDNA was amplified by PCR using Taq DNA polymerase (Invitrogen) and two reporter sequence-specific primers. The PCR products were fluorescently labeled by primer extension with 6-arboxyfluorescein (6-FAM) 5'-labeled reporter sequence-specific primer (2 min at 95 C, 20 s at 68 C and 10 min at 72 C) and these products were digested with 5U of HpaI (New England Biolabs) for 2h at 37 C. The fragments were purified using Qiaquick PCR columns (Qiagen), analyzed on an ABI 3130xL genetic analyzer (Applied Biosystems) with peak positions identified by using a set of X-rhodamine (ROX)-labeled MapMarker1000 molecular weight standards (BioVentures). The raw capillary electrophoresis data was processed using Attagraph software (Attagene).
# Hepatocyte nuclear factor 6 (Homo sapiens), sequence (Q9UBC0 whole entry, looked up): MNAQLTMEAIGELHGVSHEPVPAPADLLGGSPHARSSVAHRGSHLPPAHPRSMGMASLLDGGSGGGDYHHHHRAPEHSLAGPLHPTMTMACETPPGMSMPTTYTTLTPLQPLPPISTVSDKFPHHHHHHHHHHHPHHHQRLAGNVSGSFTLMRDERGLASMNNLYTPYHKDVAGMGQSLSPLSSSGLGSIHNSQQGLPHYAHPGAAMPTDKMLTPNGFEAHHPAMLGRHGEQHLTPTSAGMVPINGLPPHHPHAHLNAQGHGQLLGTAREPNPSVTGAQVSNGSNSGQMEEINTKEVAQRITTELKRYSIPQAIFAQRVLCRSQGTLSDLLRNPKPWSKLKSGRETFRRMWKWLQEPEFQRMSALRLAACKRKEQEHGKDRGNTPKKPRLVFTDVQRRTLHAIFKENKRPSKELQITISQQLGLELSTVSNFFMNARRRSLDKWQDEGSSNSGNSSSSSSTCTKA
Compound,outcome,AC50
CCCCCCCCCCCC[N+](C)(C)Cc1ccccc1,inactive,17.6 µM (active)
CCc1cccc(CC)c1N(COC)C(=O)CS(=O)(=O)O,inactive,
OCC(F)(F)C(F)(F)C(F)(F)C(F)(F)C(F)(F)C(F)(F)C(F)(F)C(F)(F)C(F)(F)C(F)(F)C(F)(F)F,inactive,
C[N+](C)(CCCNS(=O)(=O)CCC(F)(F)C(F)(F)C(F)(F)C(F)(F)C(F)(F)C(F)(F)F)CC(=O)[O-],inactive,
CC(C)(C)c1ccc(CCC=O)cc1,inactive,
Cc1cc(=O)oc2cc(O)ccc12,inactive,
Cc1ccccc1OCC(=O)O,inactive,
N=C(N)c1ccc(OCCCCCOc2ccc(C(=N)N)cc2)cc1,inactive,
CC=O,inactive,
O=C(Nc1ccc(Cl)c(Cl)c1)c1cc(Cl)cc(Cl)c1O,inactive,
CCCCCCCCCCCCCCCCCC[N+](C)(C)Cc1ccccc1,,10.1 µM (active)
Cc1ccc(N=Nc2c(O)ccc3ccccc23)c(C)c1,inactive,
O=C(OC(=O)C(F)(F)C(F)(F)F)C(F)(F)C(F)(F)F,inactive,
O=C1OC2(c3ccccc31)c1cc(I)c(O)c(I)c1Oc1c2cc(I)c(O)c1I,inactive,
CCCCCC(C)OC(=O)COc1ccc(Cl)c2cccnc12 (stereo not given),inactive,
NC(=NCCCCCCN=C(N)/N=C(\N)Nc1ccc(Cl)cc1)/N=C(\N)Nc1ccc(Cl)cc1,inactive,25.7 µM (active)
CCCCCCCCC(C)=O,inactive,
CC1CCC(CO)CC1 (stereo not given),inactive,
FC(F)(F)C1(F)C(F)(F)C(F)(F)C(F)(F)C(F)(C(F)(F)F)C1(F)F (stereo not given),inactive,

Compound,outcome,AC50
O=CC(F)(F)C(F)(F)C(F)(F)F,inactive,
Nc1ccc(O)c(C(=O)O)c1,inactive,
CCC1CO1 (stereo not given),inactive,
CNNCc1ccc(C(=O)NC(C)C)cc1,inactive,
CCN(CCC#N)c1ccccc1,inactive,
C=C(c1ccc(C(=O)O)cc1)c1cc2c(cc1C)C(C)(C)CCC2(C)C,inactive,
CC1=NN(c2ccccc2)C(=O)C1,inactive,
CC(C)C=O,inactive,
O=C(F)C(F)(F)C(F)(F)C(F)(F)C(F)F,inactive,
CCOC(=O)c1nc(C(Cl)(Cl)Cl)n(-c2ccc(Cl)cc2Cl)n1,,160 µM (active)
O=C1Cc2ccccc2N1c1c(Cl)cccc1Cl,inactive,
CCC(C)c1ccccc1O (stereo not given),inactive,
Cc1cc(C(C)(C)C)c(O)c(C(C)(C)C)c1,inactive,
Cc1ccc(C)c(S(=O)(=O)O)c1,inactive,
CCCCCCCCCCCCOC(=O)c1cc(O)c(O)c(O)c1,inactive,
O=C(O)CCC(F)(F)C(F)(F)C(F)(F)C(F)(F)C(F)(F)F,inactive,
CCCCC(CC)C(=O)O (stereo not given),inactive,
CCCCCCCCCCCC,inactive,
c1cc[nH]c1,inactive,
